# GFP derepression: epigenetic modulators derepressing GFP locus in mouse cells. 68,000 tested, 0.09% active. mouse C127i GFP locus derepression, cytometry, 30 h. Potency, µM (series often up to 46.1 µM), inactives show top-dose GFP derepression (activation); further: % of control where 0% means no effect
#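 Locus derepression in mouse mammary C127i cells whose integrated CMV-GFP reporter is normally silent; GFP expression after 30 h compound treatment was quantified by counting fluorescent cells.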
# HBB splice mod: hemoglobin beta splicing modulation. HBB splicing reporter cell assay, activation; EGFP reporter with mutant IVS2-654 intron; response scale: normalised to 500 nM splice-correcting PNA. 65,000 tested, 0.06% active. Potency, µM (doses to about 46.1 µM), inactives show top-dose activation, usual class: activators; further: potency means the concentration at half of the fitted maximal effect; 0% is about no effect
#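 Compounds were applied for 2 days to HeLa EGFP-654 cells, 500/well in Optimem with 2% FCS. The reporter's EGFP is disrupted by mis-splicing of beta-globin intron IVS2-654. Readout: summed well GFP fluorescence from 488 nm laser scanning; reference was 500 nM antisense […] 654 PNA.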
# TSHR agonist: TSH receptor (human) agonism; P16473; HEK293-CNG-TSHR cells (CNG channel as cAMP sensor), membrane potential dye, cAMP; Potency, µM (top dose mostly 57.1 µM), inactives show at the highest dose activation, usual class: activators; 73,000 tested, 0.48% active; active means well fitted activation curve with a large enough effect in the main read-out, with a control signal flat, not every such curve was filed as active; inconclusive means small, poorly fitted or top-dose-only effect, or a change in a side signal; inactive means no such curve, though single readings can be large or run the other way; % of control where 0% means no effect;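 further: the control signal comes from parental cells without the receptor; potency means the concentration at half of the fitted maximal effect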
# Target sequence (P16473 whole entry, looked up): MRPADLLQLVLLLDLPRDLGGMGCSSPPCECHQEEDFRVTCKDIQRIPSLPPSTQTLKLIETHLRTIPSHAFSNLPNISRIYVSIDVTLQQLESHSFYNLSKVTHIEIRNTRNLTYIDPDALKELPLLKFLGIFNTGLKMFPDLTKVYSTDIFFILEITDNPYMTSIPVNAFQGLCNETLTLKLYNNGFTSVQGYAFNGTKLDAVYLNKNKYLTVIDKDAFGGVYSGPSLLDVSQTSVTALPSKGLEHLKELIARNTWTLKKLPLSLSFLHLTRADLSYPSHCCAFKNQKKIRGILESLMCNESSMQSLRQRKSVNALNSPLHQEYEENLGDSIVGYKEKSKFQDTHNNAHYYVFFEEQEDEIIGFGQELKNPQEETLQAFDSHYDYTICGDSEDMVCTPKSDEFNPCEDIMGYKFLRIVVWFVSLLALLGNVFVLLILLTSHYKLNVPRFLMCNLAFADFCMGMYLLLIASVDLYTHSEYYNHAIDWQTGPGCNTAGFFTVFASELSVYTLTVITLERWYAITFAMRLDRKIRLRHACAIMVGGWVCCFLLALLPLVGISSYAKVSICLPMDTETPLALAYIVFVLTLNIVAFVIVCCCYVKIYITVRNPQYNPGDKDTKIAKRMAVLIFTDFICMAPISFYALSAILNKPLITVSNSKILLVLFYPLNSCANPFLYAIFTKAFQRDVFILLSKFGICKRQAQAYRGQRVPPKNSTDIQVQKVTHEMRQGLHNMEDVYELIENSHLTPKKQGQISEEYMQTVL
#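 cAMP rise detected as CNG-channel membrane depolarization by fluorescent dye (emission 590 nm), 30 min after compound, following 60 min dye loading containing 100 uM RO 20-1724 at room temperature. Cells: TSHR/CNG HEK 293, with parental CNG HEK 293 as control.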
# UbGFP stabilizer: ubiquitin-GFP accumulation via proteasome inhibition; Ubiquitin-GFP reporter cells, proteasome inhibition, GFP fluorescence; response scale: untreated = 0%, 10 µM MG-132 = 100%; Potency, µM (doses to about 45.9 µM), inactives show at the top dose activation (GFP accumulation), usual class: activators; 67,000 tested, under 10 active; active means well fitted activation curve with a large enough effect, not every such curve was filed as active; inconclusive means small, poorly fitted or top-dose-only effect, or another doubt; inactive means no such curve, though single readings can be large or run the other way; further: potency means the concentration at half of the fitted maximal effect
#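 Proteasome block read as GFP accumulation: ubiquitin(G76V)-GFP U2OS cells exposed to compound (2.9 nM–46 uM) for 4 hr at 37 C. Normalization used untreated cells as 0% and 10 uM MG-132 as 100%; concentration-response curves fitted.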
# HEK293 cAMP cs: raises cAMP in parental HEK293 cells, TSHR agonist counter-screen; parental HEK293 CNG cAMP sensor, membrane potential fluorescence; Potency, µM (doses to about 57.1 µM), inactives show at the top dose activation, usual class: activators; 73,000 tested, 2.5% active; further: potency means the concentration at half of the fitted maximal effect; % of control where 0% means no effect; nearly all actives have a fitted effect of over 55% in size
#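 Counterscreen for endogenous-receptor signalling: CNG-channel HEK 293 cells report cAMP rise by membrane depolarization. After 60 min dye equilibration with 100 uM RO 20-1724, compounds incubated 30 min before bottom-read fluorescence at 590 nm.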
# Numbers without * were called inactive; ? = inconclusive; · = not tested or not shown; ! = not active in a repeat; [ ] = another dose, or the depositor's remark. The list is not random: actives were taken first. Their share in the collection is about 3%. Unless noted, the call rests on the fitted dose curve; in most records, active means well fitted curve in the direction sought with a large enough effect; inconclusive means small, poorly fitted or top-dose-only effect, or another doubt; inactive means no such curve, though single readings can be large; an effect the other way counts as inactive or inconclusive.
SMILES,GFP derepression,HBB splice mod,TSHR agonist,UbGFP stabilizer,HEK293 cAMP cs
CC1=C(\C=C/C(C)=C/C=C\C(C)=C\C(=O)Nc2ccc(O)cc2)C(C)(C)CCC1,0%,4%,11%,-3%,1%
c1ccsc1,·,1%,?,·,?
CC(C)OC(=O)CSc1nnc(-c2cnccn2)n1Cc1ccco1,-3%,2%,19%,-13%,9%
Fc1ccc(Cn2nnnc2CN2CCN(C3CCCCC3)CC2)cc1,-1%,1%,?,6%,10µM*
COC(=O)COc1ccc(S(=O)(=O)NCc2ccco2)cc1Cl,0%,1%,5%,0%,0%
CC[C@@H]1OC(=O)[C@@H](C)[C@H](O[C@@H]2C[C@@](C)(OC)[C@@H](O)[C@H](C)O2)[C@H](C)[C@H](O[C@@H]2O[C@@H](C)C[C@@H](N(C)C)[C@H]2O)[C@@](C)(O)C[C@H](C)C(=O)[C@@H](C)[C@H](O)[C@@]1(C)O,-5%[9.22 µM],·,2%,3%,-2%
COc1cc(NC(=O)Cc2ccc(Cl)cc2)ccc1NC(=O)c1ccco1,-1%,2%,0%,-2%,-5%
OC[C@@H]1O[C@@H](n2cnc3c(NCc4ccco4)ncnc32)[C@H](O)[C@H]1O,-2%[9.22 µM],·,19%,9%,-1%
N[C@@H](C(=O)O)[C@@H]1C[C@H]1C(=O)O,-1%,0%,7%,0%,6%
CCN1CCN(S(=O)(=O)c2ccc3[nH]c(=O)oc3c2)CC1,·,0%,?,17%,32µM*
CCNc1ncc2nc(C)c(=O)n(C3CC3)c2n1,-3%[9.22 µM],0%,3%,12%,9%
CCC1CCCCN1c1nc(-c2ccncc2)nc2ccccc12 (stereo not given),2%[20.6 µM],·,·,·,·
CN(C)S(=O)(=O)c1cc(C(=O)NCCCn2ccc3ccccc32)ccc1Cl,0%,0%[57.5 µM],?,-3%,25µM*
COc1ccc(O[C@H]2C=C[C@@H](c3ccccc3)O[C@H]2CO/N=C2/c3cc(OC)ccc3O[C@@H](c3cccc(OC)c3)[C@H]2O)cc1,·,1%[9.22 µM],27%[11.4 µM],·,-1%[11.4 µM]
CCOC(=O)c1oc2ccccc2c1NC(=O)c1cccc(OC)c1,6%,-2%,?,5%,32µM*
NCc1nnn(Cc2ccccc2)c1N,4%[9.22 µM],3%[9.22 µM],1%[11.4 µM],-11%[9.17 µM],0%[11.4 µM]
CCC(C(=O)Nc1cc(C)nn1-c1nc(C)cc(C)n1)c1ccccc1 (stereo not given),3%,0%[57.5 µM],?,0%,16µM*
Cc1ccccc1-c1nc(CS(=O)(=O)CC(=O)NCc2ccccc2)c(C)o1,-2%,-1%,16µM*,0%,27%
Cc1ccc(CN(C)C(=O)c2ccccc2Oc2ccccc2)o1,24%,0%[57.5 µM],?,5%,32µM*
Cc1ccc(-n2c3c(cc(C(=O)NCc4ccco4)c2=O)C(=O)CC(C)(C)C3)cc1,-2%,1%[0.0738 µM],4µM*,-12%[9.17 µM],21%[11.4 µM]
CCNc1ncc2nc(-c3cccs3)c(=O)n(Cc3ccc(F)cc3)c2n1,0%[9.22 µM],?,-11%,6%,2%
Nc1nc(F)nc2c1ncn2[C@@H]1O[C@H](CO)[C@@H](O)[C@@H]1O,8%[20.6 µM],·,·,·,·
CCOC(=O)c1cc(-c2ccc3c(c2)OCCO3)nc2c1c(C)nn2CCC#N,3%,0%[57.5 µM],?,2%,20µM*
CC(O)CCCCCCC/C=C/C=C/C(N)=O (stereo not given),·,2%[9.22 µM],3%[11.4 µM],·,6%[11.4 µM]
CCN(c1cccc(C(F)(F)F)c1)S(=O)(=O)c1ccc2c(c1)CCN2C(=O)C1CC1,-1%,-3%,?,12%,25µM*
Cc1ccc(C(=O)OCc2nnc(-c3ccccc3)o2)o1,-1%,-1%,4%,0%,22%
CCC(=O)Nc1cccc(-c2nc3ccccc3c(=O)o2)c1,-3%,4%,5%,7%,-8%
COC(=O)C1(Cc2ccccc2)C2c3cc(C(=O)N4CCCC4)n(Cc4ccc(OC(F)(F)F)cc4)c3CC2CN1C(=O)c1ccccc1 (stereo not given),·,-2%,?,·,1.3µM*
CCN(C(=O)c1cc2cc3ccc(C)cc3nc2o1)c1ccc(OC)cc1,4%,7%,?,1%,40µM*
